In PubChem BioAssay (NCI):
Compounds without any hit were thinned out: in the full panel of roughly 79,000, 15% have a hit. Calls of active or inactive are those of the source. Cut-off read from the data, not from the text of the source: active = growth inhibition above about 70%; inactive = the rest.

Assays:
[1] = NCI Yeast Anticancer Drug Screen. Data for the rad52 strain (AID 147);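 note: 0% = growth of vehicle-treated control cultures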; conditions: S. cerevisiae rad52 mutant growth inhibition, active compounds read high
Summary of the method: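 Screen used a yeast mutant impaired in DNA repair. After compound exposure, growth was measured. Values reflect inhibition compared with vehicle-treated cells.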

[2] = NCI Yeast Anticancer Drug Screen. Data for the wt1 strain (AID 149);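 note: 0% = growth of vehicle-treated wt1 cultures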; conditions: S. cerevisiae wt1 strain (SPY 50644) growth inhibition, active compounds read high
Summary of the method: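 Measured: growth of wt1 yeast under compound versus vehicle treatment, reported as inhibition.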

[3] = NCI Yeast Anticancer Drug Screen. Data for the rad50EPP+ strain (AID 151);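 note: 0% = growth of vehicle-treated control cultures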; conditions: S. cerevisiae rad50 mutant strain, active compounds read high
Summary of the method: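 Exposing the rad50EPP+ strain to each compound, growth was compared with vehicle-only cultures to give inhibition.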

[4] = NCI Yeast Anticancer Drug Screen. Data for the mgt1 strain (AID 153); conditions: S. cerevisiae mgt1 mutant growth inhibition, active compounds read high
Summary of the method: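 Genetically defined yeast (mgt1) treated with compound; inhibition of growth expressed against vehicle-treated controls.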

[5] = NCI Yeast Anticancer Drug Screen. Data for the rad50 strain (AID 155);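 note: 0% = growth of vehicle-only cultures of the same strain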; conditions: S. cerevisiae rad50 strain growth inhibition, active compounds read high
Summary of the method: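 Growth of the mutant yeast was measured after compound exposure and referenced to vehicle-treated cultures.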

[6] = NCI Yeast Anticancer Drug Screen. Data for the mec2-1 strain (AID 157); conditions: S. cerevisiae mec2-1 strain, active compounds read high
Summary of the method: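 Readout is yeast growth inhibition, normalised to vehicle-treated controls, in the mec2-1 strain exposed to compound.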

[7] = NCI Yeast Anticancer Drug Screen. Data for the rad14 strain (AID 159);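 note: 0% = growth of vehicle-treated control cultures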; conditions: S. cerevisiae rad14 strain growth inhibition, active compounds read high
Summary of the method: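 Here, inhibition of yeast growth was measured after compound exposure, using a strain with a genetic defect in DNA damage repair and vehicle-treated cultures as the reference.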

[8] = NCI Yeast Anticancer Drug Screen. Data for the sgs1 mgt1 strain (AID 161);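 note: 0% = growth of cultures given vehicle only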; conditions: S. cerevisiae sgs1 mgt1 strain, active compounds read high
Summary of the method: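 Compounds are added to genetically altered yeast, and growth is compared with cultures given vehicle alone to give percent inhibition.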

[9] = NCI Yeast Anticancer Drug Screen. Data for the CLN2oe strain (AID 163);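 note: 0% = growth of vehicle-only control cultures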; conditions: S. cerevisiae CLN2oe strain, active compounds read high
Summary of the method: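 Values reflect how much compound exposure reduced yeast growth, referenced to vehicle-exposed cells. Assay organism is a strain with a defined genetic change affecting cell-cycle control.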

[10] = NCI Yeast Anticancer Drug Screen. Data for the cln2 rad14 strain (AID 165);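 note: 0% = growth equal to vehicle treated cultures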; conditions: S. cerevisiae cln2 rad14 strain, active compounds read high
Summary of the method: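 Relative to vehicle controls, growth inhibition of compound-treated cln2 rad14 yeast was recorded.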

[11] = NCI Yeast Anticancer Drug Screen. Data for the bub3 strain (AID 167); conditions: S. cerevisiae bub3 mutant strain, active compounds read high
Summary of the method: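 Whole-cell yeast assay. The mutant strain was incubated with compounds, and growth inhibition was determined by comparison with vehicle-treated cells.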

[12] = NCI Yeast Anticancer Drug Screen. Data for the wt2 strain (AID 169);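 note: 0% = growth of vehicle-treated yeast cultures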; conditions: S. cerevisiae wt2 strain growth inhibition, active compounds read high
Summary of the method: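 Values express reduction in yeast growth under compound treatment, referenced to vehicle-treated cells.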

[13] = NCI Yeast Anticancer Drug Screen. Data for the mlh1 strain (AID 171);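 note: 0% = growth of vehicle-treated control cultures of the same strain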; conditions: S. cerevisiae mlh1 strain growth inhibition, active compounds read high
Summary of the method: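 Steps: expose the defined-mutant yeast strain to compound; expose a parallel culture to vehicle; measure growth; express compound effect as inhibition relative to the vehicle culture.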

[14] = NCI Yeast Anticancer Drug Screen. Data for the sgs1 strain (AID 173);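 note: 0% = growth of vehicle-only control cultures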; conditions: S. cerevisiae sgs1 mutant, active compounds read high
Summary of the method: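 Treat defined-mutant yeast with compound; measure growth; calculate inhibition relative to vehicle-treated cells.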

[15] = NCI Yeast Anticancer Drug Screen. Data for the mlh1 rad18 strain (AID 175); conditions: S. cerevisiae mlh1 rad18 strain growth inhibition, active compounds read high
Summary of the method: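 Test agents were incubated with a yeast strain of defined genotype (DNA damage repair defect). Inhibition of growth was derived by comparison with vehicle-exposed cultures.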

[16] = NCI Yeast Anticancer Drug Screen. Data for the rad18 strain (AID 177); conditions: S. cerevisiae rad18 mutant growth inhibition, active compounds read high
Summary of the method: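 A genetically defined yeast mutant impaired in DNA damage repair was treated with test compounds, then its growth was measured against cultures receiving vehicle alone.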

[17] = at 5.0 µM (retest, dose inferred, filed as 0.5)
[18] = at 50.0 µM (retest, dose inferred, filed as 5.0)

Measured: growth inhibition

Oc1c(Br)cc(Br)cc1C1CCCCC1
inactive: [1]; at 1.2 µM -13% | [1]; at 3.7 µM -10% | [1]; at 11.0 µM -2% | [2]; at 1.2 µM -21% | [2]; at 3.7 µM -12% | [2]; at 11.0 µM -6% | [3]; at 1.2 µM 9% | [3]; at 3.7 µM 9% | [3]; at 11.0 µM 23% | [3]; at 33.0 µM 39% | [4]; at 1.2 µM 8% | [4]; at 3.7 µM 13% | [4]; at 11.0 µM 22% | [5]; at 1.2 µM -8% | [5]; at 3.7 µM -9% | [5]; [17] 39% | [5]; at 11.0 µM 5% | [6]; at 1.2 µM -9% | [6]; at 3.7 µM -3% | [6]; at 11.0 µM 5% | [7]; at 1.2 µM -22% | [7]; at 3.7 µM -4% | [7]; at 11.0 µM 3% | [8]; [17] -16% | [9]; at 1.2 µM 22% | [9]; at 3.7 µM 13% | [9]; at 11.0 µM 27% | [10]; [17] 41% | [11]; at 1.2 µM 7% | [11]; at 3.7 µM 19% | [11]; [17] 4% | [11]; at 11.0 µM 25% | [12]; at 1.2 µM -23% | [12]; at 3.7 µM -22% | [12]; at 11.0 µM -15% | [13]; at 1.2 µM -26% | [13]; at 3.7 µM -12% | [13]; at 11.0 µM -5% | [14]; at 1.2 µM -25% | [14]; at 3.7 µM -16% | [14]; at 11.0 µM 10% | [15]; [17] 44% | [16]; at 1.2 µM -16% | [16]; at 3.7 µM 1% | [16]; at 11.0 µM 15%
active: [1]; at 33.0 µM 97% | [1]; at 100.0 µM 98% | [2]; at 33.0 µM 97% | [2]; at 100.0 µM 98% | [3]; at 100.0 µM 87% | [4]; at 33.0 µM 97% | [4]; at 100.0 µM 98% | [5]; at 33.0 µM 95% | [5]; [18] 99% | [5]; at 50.0 µM 89.2% | [5]; at 100.0 µM 96% | [6]; [17] 71% | [6]; at 33.0 µM 96% | [6]; [18] 99% | [6]; at 50.0 µM 90.8% | [6]; at 100.0 µM 98% | [7]; at 33.0 µM 97% | [7]; at 100.0 µM 98% | [8]; [18] 98% | [8]; at 50.0 µM 91.8% | [9]; at 33.0 µM 98% | [9]; at 100.0 µM 99% | [10]; [18] 99% | [10]; at 50.0 µM 89.6% | [11]; at 33.0 µM 96% | [11]; [18] 98% | [11]; at 50.0 µM 89.8% | [11]; at 100.0 µM 97% | [12]; at 33.0 µM 91% | [12]; at 100.0 µM 96% | [13]; at 33.0 µM 91% | [13]; at 100.0 µM 96% | [14]; at 33.0 µM 95% | [14]; at 100.0 µM 97% | [15]; [18] 100% | [15]; at 50.0 µM 87.1% | [16]; at 33.0 µM 93% | [16]; at 100.0 µM 97%

Nc1nc(-c2cccnc2)cc(-c2cc(-c3cccnc3)nc(N)n2)n1
active: [10]; [18] 86%
inactive: [1]; at 1.2 µM 0% | [1]; at 3.7 µM 0% | [1]; at 11.0 µM -3% | [1]; at 33.0 µM -2% | [1]; at 100.0 µM -8% | [2]; at 1.2 µM 0% | [2]; at 3.7 µM -1% | [2]; at 11.0 µM -1% | [2]; at 33.0 µM -2% | [2]; at 100.0 µM -2% | [3]; at 1.2 µM -2% | [3]; at 3.7 µM -3% | [3]; at 11.0 µM -3% | [3]; at 33.0 µM 0% | [3]; at 100.0 µM -2% | [4]; at 1.2 µM 2% | [4]; at 3.7 µM 2% | [4]; at 11.0 µM 2% | [4]; at 33.0 µM -1% | [4]; at 100.0 µM 3% | [5]; at 1.2 µM 0% | [5]; at 3.7 µM 5% | [5]; [17] 1% | [5]; at 11.0 µM 2% | [5]; at 33.0 µM 4% | [5]; [18] 5% | [5]; at 50.0 µM 3.7% | [5]; at 100.0 µM 8% | [6]; at 1.2 µM 0% | [6]; at 3.7 µM 2% | [6]; [17] 24% | [6]; at 11.0 µM -1% | [6]; at 33.0 µM 0% | [6]; [18] 33% | [6]; at 50.0 µM 1.1% | [6]; at 100.0 µM -6% | [7]; at 1.2 µM -1% | [7]; at 3.7 µM 2% | [7]; at 11.0 µM -1% | [7]; at 33.0 µM 0% | [7]; at 100.0 µM -1% | [8]; [17] 19% | [8]; [18] 15% | [8]; at 50.0 µM 0.15% | [9]; at 1.2 µM -2% | [9]; at 3.7 µM 2% | [9]; at 11.0 µM 2% | [9]; at 33.0 µM 1% | [9]; at 100.0 µM 1% | [10]; [17] 46% | [10]; at 50.0 µM 9.95% | [11]; at 1.2 µM 0% | [11]; at 3.7 µM -6% | [11]; [17] -17% | [11]; at 11.0 µM 0% | [11]; at 33.0 µM -2% | [11]; [18] -5% | [11]; at 50.0 µM 6.3% | [11]; at 100.0 µM -10% | [12]; at 1.2 µM -1% | [12]; at 3.7 µM 0% | [12]; at 11.0 µM 1% | [12]; at 33.0 µM -1% | [12]; at 100.0 µM 0% | [13]; at 1.2 µM -1% | [13]; at 3.7 µM -1% | [13]; at 11.0 µM -13% | [13]; at 33.0 µM -14% | [13]; at 100.0 µM 13% | [14]; at 1.2 µM -2% | [14]; at 3.7 µM -4% | [14]; at 11.0 µM -4% | [14]; at 33.0 µM -6% | [14]; at 100.0 µM -7% | [15]; [17] -15% | [15]; [18] 10% | [15]; at 50.0 µM 28.6% | [16]; at 1.2 µM -2% | [16]; at 3.7 µM -4% | [16]; at 11.0 µM -9% | [16]; at 33.0 µM -18% | [16]; at 100.0 µM -28%
